# Measured values from paper PMC4336329 (PLoS ONE, 2015).
# About 14,000 (4.5%) of roughly 310,000 compounds showed an effect of 50% or more. Effects have a minus sign here. Only a selection was taken, and strong results are over-represented in it overall.
# Target: human ether-à-go-go-related gene (hERG) potassium channel (human, UniProt Q12809)
# Experiment: primary screen, population patch clamp on CHO cells stably expressing hERG; higher = less effect of the substance
# 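Also: peak tail current of the secondary pulse compared with the same well before compound.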
# human ether-à-go-go-related gene (hERG) potassium channel, sequence (Q12809 whole entry, looked up): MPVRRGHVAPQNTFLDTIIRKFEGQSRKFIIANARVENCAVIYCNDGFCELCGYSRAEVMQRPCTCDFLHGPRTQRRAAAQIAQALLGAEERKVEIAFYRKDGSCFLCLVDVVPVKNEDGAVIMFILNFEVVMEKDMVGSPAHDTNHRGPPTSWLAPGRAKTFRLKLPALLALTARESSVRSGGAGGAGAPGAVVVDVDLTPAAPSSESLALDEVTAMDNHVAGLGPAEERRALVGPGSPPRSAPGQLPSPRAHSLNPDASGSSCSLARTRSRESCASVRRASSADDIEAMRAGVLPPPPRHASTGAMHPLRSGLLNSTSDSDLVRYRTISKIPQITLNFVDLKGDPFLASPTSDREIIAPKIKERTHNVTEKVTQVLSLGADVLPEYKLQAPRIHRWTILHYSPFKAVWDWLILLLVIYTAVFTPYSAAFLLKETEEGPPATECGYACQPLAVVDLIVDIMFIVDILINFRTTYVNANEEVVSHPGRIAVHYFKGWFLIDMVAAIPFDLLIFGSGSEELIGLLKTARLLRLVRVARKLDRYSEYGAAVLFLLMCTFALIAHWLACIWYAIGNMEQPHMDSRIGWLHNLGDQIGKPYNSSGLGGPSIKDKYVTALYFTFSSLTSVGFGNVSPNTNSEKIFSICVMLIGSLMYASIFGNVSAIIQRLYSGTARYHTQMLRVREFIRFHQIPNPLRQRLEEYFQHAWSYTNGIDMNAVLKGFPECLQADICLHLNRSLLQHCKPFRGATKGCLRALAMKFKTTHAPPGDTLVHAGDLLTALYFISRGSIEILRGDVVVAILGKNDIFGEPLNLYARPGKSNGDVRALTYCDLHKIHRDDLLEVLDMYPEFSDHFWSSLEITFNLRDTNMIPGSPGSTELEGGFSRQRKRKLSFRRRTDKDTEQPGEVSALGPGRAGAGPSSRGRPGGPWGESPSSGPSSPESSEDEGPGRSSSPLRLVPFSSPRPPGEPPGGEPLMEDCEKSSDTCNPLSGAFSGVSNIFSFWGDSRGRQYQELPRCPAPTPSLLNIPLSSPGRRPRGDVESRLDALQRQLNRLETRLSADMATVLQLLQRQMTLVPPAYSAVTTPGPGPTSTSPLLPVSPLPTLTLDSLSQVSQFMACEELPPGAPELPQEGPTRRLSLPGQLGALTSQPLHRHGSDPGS
row,SMILES,"hERG current change (%, negative = inhibition) at 10uM [%]"
1,CN1C(C(=O)NCc2ccc(OC(F)(F)F)cc2)CC2Cn3c(nc4cc5ccccc5cc43)C21 (stereo not drawn),-69.4
2,COc1ccc(CCN2CNc3c(c(=O)n(C)c(=O)n3C)C2)cc1,-17.5
3,O=C(c1ccccc1F)N1CCC(N2CCCCCC2)CC1,-10.3
4,O=C(Nc1ncc2c(n1)CC(c1ccc(Cl)cc1)CC2=O)c1ccco1 (stereo not drawn),-71.6
5,Cc1ccccc1C(CC(=O)c1cccs1)C(C#N)C#N (stereo not drawn),20.2
6,NC(=O)c1ccc(NC(=O)COC(=O)CNC(=O)c2sc3ccccc3c2Cl)cc1,-12.8
7,O=C(Oc1ccccc1)N(c1ccccc1)c1ccccc1,2.8
8,Cc1cc(C)cc(NC(=S)N(CCN2CCCCC2)Cc2ccco2)c1,-74.4
9,CCCCC1C(=O)N(c2ccccc2)N(c2ccc(O)cc2)C1=O (stereo not drawn),-9
10,OCCN1CCN(CCCN2c3ccccc3Sc3ccc(Cl)cc32)CC1,-49.3
11,CN(C)c1ccc(P(=O)(COc2ccc([N+](=O)[O-])cc2)c2ccc(N(C)C)cc2)cc1,-41.9
12,CCN(CC)S(=O)(=O)c1cccc(-c2nnc(SCc3ncc(-c4ccccc4)o3)n2C)c1,-68.2
13,COc1cccc(C(=O)Nc2c(C)n[nH]c2C)c1,-0.143
14,CC(C)(C)c1ccc(S(=O)(=O)/N=C2\C=C(NS(=O)(=O)c3ccccc3)C(=O)c3ccccc32)cc1,-2.61
15,Cc1cccc(OCC(=O)N2CCN(C(=O)COc3ccc(Cl)cc3)CC2)c1,-72.2
16,Cl.O=C(CN1CCCC(O)C1)N1c2ccccc2Sc2ccc(C(F)(F)F)cc21 (stereo not drawn),-7.16
17,CN1C(=O)NC(c2ccc(O)cc2)C2=C1CN(c1cccc3ccccc13)C2=O (stereo not drawn),-11.8
18,Cc1cc(C(=O)N/N=C/c2ccc(-c3cccc(Cl)c3)o2)n[nH]1,11.3
19,O=C(CCc1ccncc1)N1CCCC(Nc2ccc(F)cc2)C1 (stereo not drawn),-13.9
20,COc1ccc(C/C(C)=N/NC(=O)c2ccncc2)cc1,-7.41
21,O=C1C=C(NCc2ccc3c(c2)OCO3)CC(c2ccccc2)C1 (stereo not drawn),-76.9
22,Cc1ccc(C(=O)c2c3ccc(C(F)(F)F)cc3[n+]([O-])n2CCCC(N)=O)cc1,-62.9
23,O=C(Cc1cccc(C(F)(F)F)c1)OCC(=O)N1CCN(S(=O)(=O)c2ccc(Cl)cc2)CC1,-6.07
24,CC(C)=CCN1CCN(Cc2ccc(Oc3ncccn3)cc2)CC1CCO (stereo not drawn),9.1
25,CCOc1ccc(Cc2c(C)[nH]c3ccc(C(=O)O)cc3c2=S)cc1,-9.2
26,Cc1cc2nc(CCN3CCOCC3)n(S(=O)(=O)c3ccc(C(C)(C)C)cc3)c2cc1C,-3.7
27,CCC1CCCCN1C(=O)CCn1c(=O)oc2ccccc21 (stereo not drawn),-17.7

row,SMILES,"hERG current change (%, negative = inhibition) at 10uM [%]"
1,O=C(O)c1ccc(Nc2nc3c(s2)CCCC3)cc1,-81.3
2,Cc1nonc1OCCNc1ccc([N+](=O)[O-])cc1,-40.7
3,Nn1c(SC/C=C/c2ccccc2)nnc1-c1cccnc1,23.4
4,O=C(CN1CCOCC1)Nc1ccccc1-c1ccccc1,4.15
5,CC(C)=NN1C(c2nonc2N)=NOC1(C)C,6.47
6,C=CCOC(=O)C1=C[C@@H](c2ccccc2)[C@H](CCCO)[C@@H](OCC)O1,-9.65
7,Cn1c(=O)c2c([nH]c(=S)n2CCCc2ccccc2)n(C)c1=O,15.5
8,CCOC(=O)Cn1c(-c2ccccc2)ccc(C#N)c1=O,8.28
9,COc1cccc(CNC(=O)CCC2CCCN(C(=O)C3CCOCC3)C2)c1 (stereo not drawn),1.51
10,Cl.ClC(CCN1CCN(Cc2ccccc2)CC1)c1ccccc1 (stereo not drawn),-20.6
11,Cc1cccn2c(=O)c3cc(S(=O)(=O)c4ccccc4)c(=N)n(Cc4ccc(F)cc4)c3nc12,24.7
12,Cc1c(C)n2c(SCC(=O)NCc3ccc4c(c3)OCO4)nnc2[nH]c1=O,7.88
13,CN(Cc1ccccn1)C(=O)C1CCC(=O)N(Cc2cccc(F)c2)C1 (stereo not drawn),6.47
14,COc1ccc(CNC(=O)c2ccc(-c3ccccc3)cc2)cc1OC,0.777
15,CCOc1cc(/C=C2\SC(=N)N(c3nonc3N)C2=O)ccc1OCC(N)=O,7.01
16,CC(C)c1ccc(OCC(=O)Nc2ccc(S(=O)(=O)Nc3ccccn3)cc2)cc1,10.7
17,O=C(CNC(=O)c1ccc(Br)o1)NCc1ccccc1Cl,1.15
18,COC(=O)C(C)Sc1ccc2nnc(-c3ccc(F)cc3)n2n1 (stereo not drawn),-27
19,COc1ccc(OC)c(/C=N/NC(=O)CCN2CCN(C(c3ccccc3)c3ccccc3)CC2)c1,-2.39
20,CC(C)(C)C(=O)NC1(C(F)(F)F)N=C2SCCN2C1=O (stereo not drawn),-4.77
21,O=C(CN1CCN(c2ccccn2)CC1)Nc1ccc(OCc2ccccc2)cc1,-45.3
22,CC(C)(C)NC(=O)NCc1ccco1,8.48
23,Cc1ccc(-c2nnc(N(C)C(=O)C3CCCO3)s2)cn1 (stereo not drawn),6.74
24,Cc1ccccc1-n1c(SCc2cc(=O)n3ccccc3n2)nc2[nH]ncc2c1=O,-35.2
25,Cc1nccn1CC(O)COc1ccc([N+](=O)[O-])cc1 (stereo not drawn),-66.2
26,COc1ccc(CCN(C)C2CCCN(C(=O)c3ccnn3C)C2)cc1OC (stereo not drawn),-21.1
27,CC(C)C(=O)N1N=C(c2ccc(NS(C)(=O)=O)cc2)CC1c1cccs1 (stereo not drawn),-68.7
